Data taken from PubChem BioAssay AID588827 (Broad Institute, 2011).
Screen size: about 2,400 compounds; about 20 (0.8%) were called active. About 19% were inconclusive and are not listed.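 Rule for the calls: active = fitted half-maximal concentration for signal decrease at or below twice the top tested dose, in every repeat run; inconclusive = repeat runs disagree, or flat partial inhibition, or poor fit; inactive = all runs flat, wrong-direction or potency beyond limit.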 Not all results are given here. Results with a measured potency or affinity are listed apart.

Test: decrease of heat-induced HSF-1 GFP reporter, dose response, NIH3T3 R4 cells, GFP/RFP, cherry-pick, set 4 (AID 588827);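 note: 0% = neutral control wells and -100% = didemnin B at 400 nM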
Conditions: NIH3T3 R4 HSF-1 GFP reporter, heat shock, 48 h; series mostly up to 19.5 µM; activity change, negative = inhibition: at the top concentration

Activity change, negative = inhibition, inactive:
COc1ccc2nnc(-c3ccc(C(F)(F)F)cc3)n2n1 -29%, O=C1CCCC/C1=N\Nc1ccc(C2CCCCC2)cc1 -12.6%, COc1ccc(C(=O)C2CCCN(S(=O)(=O)c3ccccc3F)C2)c(C)c1 (stereo not given) -19.3%, Cc1cc(S(=O)(=O)N2CCN=C2c2ccccc2)c(C)cc1Cl -13.8%, COc1cc(/C=N/N=C2/C(=O)Nc3ccccc32)cc(OC)c1O -6.39%, O=C(NCc1ccco1)C(=O)NCC(c1ccco1)N1CCOCC1 (stereo not given) -10.2%, CCOC(=O)C1(CCOc2ccccc2)CCN(Cc2cccc(-n3cccn3)c2)CC1 19%, CC(=O)N/N=C(\C)CC(=O)NC(C)(C)C 6.32%, C=CCn1c(C)cc(C(=O)CSc2nnc(NC(C)C)s2)c1C -14.3%, CCCCN1CNC(=S)N(c2ccc(C(=O)OCC)cc2)C1 -9.47%, COc1ccc(-c2oc3ccccc3c2C(=O)Oc2ccccc2)cc1 0.138%, Cc1ccc(-c2nn(-c3ccccc3)cc2CN(C)C(=O)CCC(=O)O)cc1C -15.5%, O=[N+]([O-])c1cccc(-c2nnc(-c3ccccc3)o2)c1 -13.4%, Cc1ccc(C(=O)N/C(=C/c2ccco2)C(=O)Nc2cccc(C(=O)O)c2)cc1 -3.67%, Cc1cccc(OCC(=O)Nc2cccc(C(=O)NCC(C)C)c2)c1 -11.5%, COc1ccc(C2NS(=O)(=O)N=C2N)cc1 (stereo not given) -1.94%, CC(=O)C1C(=O)c2c(cccc2[N+](=O)[O-])C1=Nc1ccc(S(N)(=O)=O)cc1 (stereo not given) -10.1%, CCOC(=O)N1CCN(S(=O)(=O)c2ccc3c(c2)OCC(=O)N3)CC1 -10.4%, Cc1ccc(-c2cn(-c3ccccc3)c(=S)[nH]2)cc1C -10%, O=C(Nc1ccccc1N1CCCCC1)C1CCN(C(=O)c2ccc(Cl)cc2)CC1 -15.7%, CCOC(=O)c1c(NC(=O)CSc2nnc(-c3c[nH]c4ccccc34)n2C)sc2c1CCCC2 -23.8%, O=C(NCCCn1ccnc1)C(=O)NCC1OCCN1S(=O)(=O)c1cc(F)ccc1F (stereo not given) -8.72%, O=C(O)CCSc1nnc(-c2ccc3c(c2)OCO3)o1 1.52%, Cc1c(C(=O)c2no[n+]([O-])c2C(=O)c2cnn(C)c2C)cnn1C 12.6%, O=S(=O)(Nc1cccc(Oc2cnccn2)c1)c1ccc(F)cc1 -8.07%, CCOc1cc(/C=N/NC(=O)c2cccc(S(=O)(=O)N3CCOCC3)c2)ccc1OCC(=O)N(C)C -8.98%, Cc1ccc(-c2cc3c(N=O)c4ccccc4c-3n[nH]2)cc1 9.74%, CCCN(CCC)C(=O)CSc1nc2ccsc2c(=O)n1NC(=O)c1ccccc1 -0.911%, COc1cccc(C(c2sc3nc(C)nn3c2O)N2CCN(C(=O)c3ccco3)CC2)c1 (stereo not given) -17.6%, Cn1c(=O)c2ccccc2n(Cc2ccccc2Cl)c1=O -29.6%, O=C(CCl)NC(Cc1ccccc1)c1ccccc1 (stereo not given) 9.09%, COC(=O)c1cc(S(=O)(=O)NCCc2ccccc2)c[nH]1 -14.9%, O=C(CCl)N=c1sccn1Cc1ccc(Cl)cc1Cl -29.8%, Cc1ccc(S(=O)(=O)N2CCN(CC(=O)N/N=C\c3ccncc3)CC2)cc1 -9.13%, O=C(O)c1ccc2nc(-c3ccccc3)sc2c1 -4.16%, Cn1c(=O)c2c(SCC(=O)N3CCCc4ccccc43)nc(C3CC3)nc2n(C)c1=O -16.5%, Cc1ccc(C)c(NC(=O)COc2coc(CN3CCc4ccccc4C3)cc2=O)c1 -27.9%, Cc1ccc2[nH]c(=O)c(CN(C(=O)c3cccc([N+](=O)[O-])c3)C(C)C)cc2c1 -24.7%, O=C(Nc1ccc(S(=O)(=O)N2CCOCC2)cc1)c1ccc(Cl)cc1Cl -21.7%, COC(=O)c1nn(-c2ccc3c(c2)CCN3C(C)=O)cc1O 21.1%, Cc1cc(C)c2[nH]c(=O)c(C(c3nnnn3CC3CCCO3)N3CCC(C)CC3)cc2c1 (stereo not given) -26.5%, N=C(N)SCc1ccccc1Cl 19.3%, COc1ccc(C(=O)NCc2nnc(SCC(=O)N3CCC(C)CC3)o2)cc1OC -11.6%, O=C(Cn1nc2ccccc2n1)N/N=C/c1cc([N+](=O)[O-])ccc1O 6%, O=C(Oc1ccccc1Cl)c1ccc(-n2cncn2)nc1 -8.84%, COc1ccc(S(=O)(=O)N2CCCCCC2)cc1C(=O)OCC(=O)NC(C)(C)C -11.8%, Nc1ccccc1-c1nc2ccccc2s1 -7.02%, O=C(N1CCCCC1)N1CCN(S(=O)(=O)c2ccccc2)CC1 -11.3%, COc1ccc(S(=O)(=O)N2CCCC2)cc1C(C)C -16.1%, Cc1nc2sccn2c(=O)c1S(=O)(=O)Nc1ccc(N2CCOCC2)c(Cl)c1 -25.3%, COC(=O)c1cccc(NC(=O)CN2CCN(Cc3ccccc3)CC2)c1 2.65%, CN1CCc2c(sc(/N=C/c3cc(C(C)(C)C)ccc3O)c2C#N)C1 3.37%, COc1ccc2[nH]c3c(=O)n(CCCN4CCOCC4)cnc3c2c1 -12.4%, CCO/C(C)=C1/SC(=S)NC1=O 3.62%, c1ccc(OCCSc2nc3ccccc3o2)cc1 -18%, COc1cc(NC(=O)c2cc(C)nc3ccccc23)cc(OC)c1 -25.1%, COc1cccc(C(=O)c2c[nH]c(C(=O)NCc3ccco3)c2)c1 -5.49%, COc1ccc(CNC(=O)c2cnc3scc(C)n3c2=O)cc1 -20.1%, COc1ccc(Cl)cc1C(=O)NCC(=O)OCc1ccccc1 8.73%, O=C(CCNC(=O)c1ccc(Cl)cc1)Nc1ncccc1O -4.94%, CCCCOC(=O)CSCC(=O)Nc1cc(C)on1 2.2%, CCN(CC)S(=O)(=O)c1ccc2c(c1)c(=O)c(C(=O)NCc1ccco1)cn2C -6.4%, CC(=O)N(c1ccc2oc(=O)sc2c1)S(=O)(=O)c1ccc(C(=O)O)cc1 -1.71%, CCOC(=O)c1cc(S(=O)(=O)N2CCc3ccccc32)cn1C -12.5%, Fc1ccccc1N1CCN(Cc2cc(-c3ccccc3)on2)CC1 -10.8%, CCc1ccccc1NC(=O)CSc1nnc(-c2ccncc2)o1 -11.8%, COCCNC(=O)C(OC(=O)c1cccs1)c1ccccc1 (stereo not given) 2.58%, COc1ccc(CCNC(=O)CN(c2ccc(OC)c(OC)c2)S(C)(=O)=O)cc1OC -22.4%, CCC(NC(=S)NCc1ccccc1)C(=O)O (stereo not given) 29.3%, CCOCCn1c(SCC(=O)OCc2ccccc2)nc2c1c(=O)[nH]c(=O)n2C -11.3%, CC(C)c1nc2ccccc2c2nnc(SCC(=O)NCc3ccco3)n12 -7.5%, CC(=O)Nc1ccc(-c2cn3c(n2)SCC3)cc1 -4.99%, CC1(C)Cc2nc3[nH]c(=S)n(-c4ccccc4)c(=O)c3cc2CO1 -13.3%, Cc1ccc(S(=O)(=O)c2ccc(Oc3ccccc3)cc2)cc1 -11%, CC1CCCN(c2ncnc3c2cnn3-c2ccc(Cl)cc2)C1 (stereo not given) -10.3%, COc1ccc(Cn2nnnc2C(c2cc3cccc(C)c3[nH]c2=O)N2CCN(C)CC2)cc1 (stereo not given) 7.29%, CC(C)c1ccc(NC(=O)N(CCc2nc3ccccc3[nH]2)C2CCCC2)cc1 78.7%, CCCS(=O)(=O)N1CCc2cc(OC)c(OC)cc2C1 -3.49%, CCC(Sc1nc2cc(OC)c(OC)cc2c(=O)n1CCc1ccc(S(N)(=O)=O)cc1)C(=O)NCCOC (stereo not given) 16.7%, O=C(N/N=C/c1ccccn1)c1ccc([N+](=O)[O-])cc1 -24.2%, CN(C)c1ccc(CNc2ccc3c(c2)ncn3C(C)(C)C)cc1 -15.9%, COc1cccc(-n2nc(-c3ccnn3-c3cccc(Cl)c3)c(=O)n(C)c2=O)c1 -21.5%, CCOC(=O)c1cc2sccc2n1CC(=O)Nc1ccc(OC)cc1 -14.8%, Cc1cccc(-c2ocnc2C(=O)N2CCN(C(=O)c3cccs3)CC2)c1 -4.21%, CCOC(=O)c1c(C)nc2c(C)cccn12 -16.6%, CC(C)(C)C(=O)OCc1nc(-c2ccc3c(c2)OCCO3)cs1 9.21%, Cc1nn(C(C)(C)C)c(C)c1/C=N/OC(=O)Nc1ccc(Cl)c(Cl)c1 -12.2%, Nc1nc(CSC(=S)N2CCCCC2)nc(Nc2ccccc2)n1 -2.27%, NS(=O)(=O)c1ccc(NC2=CC(=O)C(=O)c3ccccc32)cc1 -43.6%, Cn1c(NC(=O)c2ccccc2NC(=O)C(C)(C)C)nc2ccccc21 -22.4%
